From the supplement of paper PMC10849652
Targets with a hit are over-represented here; the source holds about 8,800 in all. About 0.5% of all pairs of compound and target were hits. Unmarked numbers belong to inactive results.

How the values were obtained:
Assay in all cases: log2 fold change, soluble protein after heating vs DMSO (PISA); higher = thermal stabilisation; K562 lysate, 10 uM; active = over 0.2 and 3.5 SD of the protein, either way, in both replicates (recomputed)
[1] = compound: Cc1cn(-c2cc(NC(=O)c3ccc(C)c(Nc4nccc(-c5cccnc5)n4)c3)cc(C(F)(F)F)c2)cn1 [nilotinib]
Method in brief: (§1)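 Pellets of K562 cells were dounce-homogenised in PBS pH 7.4 with 1 mM MgCl2, and the crude extract was held at 1 mg/mL protein for a 30 min treatment with 10 μM compound. Aliquots were heated for 3 min over 48°C-58°C and pooled before NP-40 was added to 0.5% at 4°C. The supernatant from 21,000xg for 90 min was quantified by TMTpro 16plex LC-MS/MS with channel sums equalised. Values are reported from duplicates as log-two fold change in thermal stability relative to solvent controls.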

[2] = compound: Cc1nc(Nc2n[nH]c3c2CN(C(=O)N[C@H](CN(C)C)c2ccccc2)C3(C)C)c2sccc2n1
Method in brief: as §1

[3] = compound: Cc1nc(Nc2ncc(C(=O)Nc3c(C)cccc3Cl)s2)cc(N2CCN(CCO)CC2)n1 [dasatinib]
Method in brief: as §1

[4] = compound: Cc1ncc(-c2ccnc(Nc3ccc(S(C)(=O)=O)cc3)n2)n1C(C)C
Method in brief: as §1

[5] = compound: Cn1cc(-c2ccc3c(c2)CCN3C(=O)Cc2cccc(C(F)(F)F)c2)c2c(N)ncnc21
Method in brief: as §1

[6] = compound: Cn1cc(CNCC2CCN(c3ncc(C(=O)NO)cn3)CC2)c2ccccc21 [quisinostat]
Method in brief: as §1

[7] = compound: Cn1cncc1[C@@](N)(c1ccc(Cl)cc1)c1ccc2c(c1)c(-c1cccc(Cl)c1)cc(=O)n2C [tipifarnib]
Method in brief: as §1

[8] = compound: NC(=O)Nc1cc(-c2cccc(F)c2)sc1C(=O)N[C@H]1CCCNC1
Method in brief: as §1

[9] = compound: NC(=O)c1cnc(N[C@@H]2CCCC[C@@H]2N)nc1Nc1cccc(-n2nccn2)c1
Method in brief: as §1

[10] = compound: NC1(c2ccc(-c3nc4ccn5c(=O)[nH]nc5c4cc3-c3ccccc3)cc2)CCC1
Method in brief: as §1

UniProt Q15046, sequence (Q15046 whole entry, looked up): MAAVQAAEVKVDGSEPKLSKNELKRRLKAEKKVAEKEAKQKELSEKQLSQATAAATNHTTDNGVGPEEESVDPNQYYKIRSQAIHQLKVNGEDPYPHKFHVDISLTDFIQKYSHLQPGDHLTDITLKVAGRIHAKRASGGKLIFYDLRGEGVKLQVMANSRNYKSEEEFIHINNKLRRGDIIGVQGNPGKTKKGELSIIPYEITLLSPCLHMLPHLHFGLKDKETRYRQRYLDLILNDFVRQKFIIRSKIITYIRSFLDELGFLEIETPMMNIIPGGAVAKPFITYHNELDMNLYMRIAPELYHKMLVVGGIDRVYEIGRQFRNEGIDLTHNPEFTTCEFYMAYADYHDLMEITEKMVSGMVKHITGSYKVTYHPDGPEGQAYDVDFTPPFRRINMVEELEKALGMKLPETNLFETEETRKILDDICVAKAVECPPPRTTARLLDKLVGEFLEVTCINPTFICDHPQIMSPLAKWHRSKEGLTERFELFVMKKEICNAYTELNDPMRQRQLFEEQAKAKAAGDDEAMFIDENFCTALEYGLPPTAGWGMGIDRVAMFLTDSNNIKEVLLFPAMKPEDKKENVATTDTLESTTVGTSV
UniProt A6NDN3, sequence (A6NDN3 whole entry, looked up): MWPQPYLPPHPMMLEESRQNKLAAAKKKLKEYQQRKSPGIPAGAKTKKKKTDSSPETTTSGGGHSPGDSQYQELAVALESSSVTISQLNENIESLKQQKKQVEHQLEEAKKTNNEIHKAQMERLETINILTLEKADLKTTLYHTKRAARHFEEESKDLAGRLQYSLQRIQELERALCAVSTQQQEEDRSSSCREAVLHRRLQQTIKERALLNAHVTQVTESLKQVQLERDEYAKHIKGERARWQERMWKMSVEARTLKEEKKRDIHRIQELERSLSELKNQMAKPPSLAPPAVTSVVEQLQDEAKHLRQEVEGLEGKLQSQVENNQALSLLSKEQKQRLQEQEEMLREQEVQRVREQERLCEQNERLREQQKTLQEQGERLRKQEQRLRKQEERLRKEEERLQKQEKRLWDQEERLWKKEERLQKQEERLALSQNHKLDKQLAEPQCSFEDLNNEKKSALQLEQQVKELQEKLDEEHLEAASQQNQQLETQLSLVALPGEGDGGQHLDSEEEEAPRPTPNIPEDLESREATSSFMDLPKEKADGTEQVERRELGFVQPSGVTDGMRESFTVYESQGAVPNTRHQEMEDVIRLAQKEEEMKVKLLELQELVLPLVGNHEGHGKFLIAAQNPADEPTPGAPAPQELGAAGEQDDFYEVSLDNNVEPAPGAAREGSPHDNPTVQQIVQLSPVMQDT
UniProt Q9NVX0, sequence (Q9NVX0 whole entry, looked up): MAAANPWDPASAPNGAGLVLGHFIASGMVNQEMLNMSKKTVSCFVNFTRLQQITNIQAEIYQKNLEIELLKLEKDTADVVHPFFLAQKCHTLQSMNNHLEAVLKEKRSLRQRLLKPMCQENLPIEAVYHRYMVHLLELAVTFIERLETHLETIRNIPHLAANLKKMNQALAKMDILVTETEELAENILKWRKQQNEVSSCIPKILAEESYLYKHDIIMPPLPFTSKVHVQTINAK
UniProt Q9HAV0, sequence (Q9HAV0 whole entry, looked up): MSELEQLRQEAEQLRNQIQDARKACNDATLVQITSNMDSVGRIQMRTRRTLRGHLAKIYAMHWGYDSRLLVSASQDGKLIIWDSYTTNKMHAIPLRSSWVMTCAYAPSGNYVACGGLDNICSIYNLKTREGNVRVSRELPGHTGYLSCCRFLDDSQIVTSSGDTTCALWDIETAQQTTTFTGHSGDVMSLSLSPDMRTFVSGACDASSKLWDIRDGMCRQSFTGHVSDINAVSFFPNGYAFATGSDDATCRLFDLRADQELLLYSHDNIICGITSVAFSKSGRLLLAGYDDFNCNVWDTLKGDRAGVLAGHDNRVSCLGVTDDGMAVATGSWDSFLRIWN
UniProt Q68E01, sequence (Q68E01 whole entry, looked up): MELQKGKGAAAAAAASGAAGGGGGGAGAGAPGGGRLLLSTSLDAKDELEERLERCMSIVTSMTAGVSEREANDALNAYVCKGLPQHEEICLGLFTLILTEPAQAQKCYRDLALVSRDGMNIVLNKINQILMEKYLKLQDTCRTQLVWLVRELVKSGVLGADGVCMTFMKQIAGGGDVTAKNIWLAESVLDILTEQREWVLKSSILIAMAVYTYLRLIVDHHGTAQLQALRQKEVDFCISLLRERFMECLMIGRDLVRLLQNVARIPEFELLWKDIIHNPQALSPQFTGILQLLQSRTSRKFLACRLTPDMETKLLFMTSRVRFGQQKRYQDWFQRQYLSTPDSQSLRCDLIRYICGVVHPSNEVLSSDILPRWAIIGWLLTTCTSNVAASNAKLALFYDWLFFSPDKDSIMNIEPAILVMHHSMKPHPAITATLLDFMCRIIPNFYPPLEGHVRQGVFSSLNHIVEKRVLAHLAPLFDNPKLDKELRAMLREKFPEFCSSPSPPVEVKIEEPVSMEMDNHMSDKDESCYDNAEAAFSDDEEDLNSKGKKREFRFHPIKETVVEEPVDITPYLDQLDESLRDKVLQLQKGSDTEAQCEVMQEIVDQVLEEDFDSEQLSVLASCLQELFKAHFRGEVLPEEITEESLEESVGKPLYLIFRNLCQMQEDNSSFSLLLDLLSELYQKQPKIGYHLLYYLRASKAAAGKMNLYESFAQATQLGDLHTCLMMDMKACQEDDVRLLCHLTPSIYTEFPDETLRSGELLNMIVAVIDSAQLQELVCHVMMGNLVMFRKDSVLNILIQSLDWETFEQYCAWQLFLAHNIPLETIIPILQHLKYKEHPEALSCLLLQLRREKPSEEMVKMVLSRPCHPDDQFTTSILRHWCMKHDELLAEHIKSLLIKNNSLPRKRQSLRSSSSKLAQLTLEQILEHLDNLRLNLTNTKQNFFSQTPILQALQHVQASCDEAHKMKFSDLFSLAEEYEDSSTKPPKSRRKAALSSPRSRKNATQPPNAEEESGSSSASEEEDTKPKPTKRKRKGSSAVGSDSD
UniProt Q9Y2X7, sequence (Q9Y2X7 whole entry, looked up): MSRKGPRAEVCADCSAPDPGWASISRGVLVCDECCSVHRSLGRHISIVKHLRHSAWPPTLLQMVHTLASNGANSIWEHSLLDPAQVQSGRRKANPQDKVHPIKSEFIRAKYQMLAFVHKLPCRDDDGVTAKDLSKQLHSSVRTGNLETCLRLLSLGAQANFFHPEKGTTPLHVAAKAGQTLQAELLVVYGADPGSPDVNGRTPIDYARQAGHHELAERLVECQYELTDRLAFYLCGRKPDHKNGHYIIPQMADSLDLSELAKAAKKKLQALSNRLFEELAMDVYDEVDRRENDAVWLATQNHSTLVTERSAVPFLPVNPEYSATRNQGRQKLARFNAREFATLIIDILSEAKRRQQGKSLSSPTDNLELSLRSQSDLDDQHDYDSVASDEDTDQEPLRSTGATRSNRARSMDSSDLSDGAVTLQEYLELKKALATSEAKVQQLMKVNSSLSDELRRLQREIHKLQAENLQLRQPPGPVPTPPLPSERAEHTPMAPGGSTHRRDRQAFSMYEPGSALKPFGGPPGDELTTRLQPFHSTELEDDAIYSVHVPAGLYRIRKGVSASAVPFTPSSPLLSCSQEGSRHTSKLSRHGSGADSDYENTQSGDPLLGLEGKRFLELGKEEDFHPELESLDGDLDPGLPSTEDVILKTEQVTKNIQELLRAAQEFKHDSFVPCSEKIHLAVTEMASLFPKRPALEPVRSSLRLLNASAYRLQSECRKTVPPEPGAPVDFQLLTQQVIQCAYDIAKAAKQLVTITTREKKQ
UniProt Q9H4A6, sequence (Q9H4A6 whole entry, looked up): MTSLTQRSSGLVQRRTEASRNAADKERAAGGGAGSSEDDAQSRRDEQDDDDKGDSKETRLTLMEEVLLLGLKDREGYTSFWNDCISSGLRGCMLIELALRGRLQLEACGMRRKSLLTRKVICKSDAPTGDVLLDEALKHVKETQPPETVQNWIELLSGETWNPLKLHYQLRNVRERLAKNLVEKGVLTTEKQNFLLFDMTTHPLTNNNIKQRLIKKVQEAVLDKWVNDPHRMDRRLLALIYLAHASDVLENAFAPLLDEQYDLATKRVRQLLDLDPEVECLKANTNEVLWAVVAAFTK
UniProt Q53GQ0, sequence (Q53GQ0 whole entry, looked up): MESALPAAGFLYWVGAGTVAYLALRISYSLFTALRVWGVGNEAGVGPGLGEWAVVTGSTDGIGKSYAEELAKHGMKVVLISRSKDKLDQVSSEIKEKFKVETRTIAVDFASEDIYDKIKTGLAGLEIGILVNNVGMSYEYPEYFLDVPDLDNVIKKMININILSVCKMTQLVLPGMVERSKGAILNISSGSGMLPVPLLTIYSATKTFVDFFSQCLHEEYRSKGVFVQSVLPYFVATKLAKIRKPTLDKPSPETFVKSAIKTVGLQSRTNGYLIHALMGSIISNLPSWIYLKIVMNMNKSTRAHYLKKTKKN
UniProt P26583, sequence (P26583 whole entry, looked up): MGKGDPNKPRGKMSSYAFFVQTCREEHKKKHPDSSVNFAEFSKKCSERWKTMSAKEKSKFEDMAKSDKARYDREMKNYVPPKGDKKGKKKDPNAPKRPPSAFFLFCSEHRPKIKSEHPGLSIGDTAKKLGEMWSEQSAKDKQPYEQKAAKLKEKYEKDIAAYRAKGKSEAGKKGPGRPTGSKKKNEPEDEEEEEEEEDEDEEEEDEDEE
UniProt Q9H9Y4, sequence (Q9H9Y4 whole entry, looked up): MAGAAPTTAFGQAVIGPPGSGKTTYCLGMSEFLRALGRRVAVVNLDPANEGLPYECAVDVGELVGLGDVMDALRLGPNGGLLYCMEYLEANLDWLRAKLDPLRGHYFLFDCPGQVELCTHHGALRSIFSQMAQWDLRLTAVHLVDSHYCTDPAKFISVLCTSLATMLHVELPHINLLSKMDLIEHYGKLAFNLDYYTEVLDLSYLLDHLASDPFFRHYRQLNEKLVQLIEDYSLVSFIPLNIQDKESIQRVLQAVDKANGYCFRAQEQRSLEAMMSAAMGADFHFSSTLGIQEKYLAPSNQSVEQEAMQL

Row | Target | log2 fold change [1] | log2 fold change [2] | log2 fold change [3] | log2 fold change [4] | log2 fold change [5] | log2 fold change [6] | log2 fold change [7] | log2 fold change [8] | log2 fold change [9] | log2 fold change [10]
1 | HACE1 (UniProt Q8IYU2) | -0.027 | 0.043 | -0.154 | 0.035 | -0.084 | 0.061 | -0.175 | 0.181 | 0.028 | -0.02
2 | GPN2 (UniProt Q9H9Y4) | -0.065 | 0.046 | 0.062 | -0.009 | -0.046 | -0.022 | 0.013 | -0.008 | 0.01 | -0.034
3 | HAUS2 (UniProt Q9NVX0) | 0.036 | -0.033 | -0.028 | 0.069 | 0.05 | -0.04 | -0.034 | -0.014 | -0.094 | 0.037
4 | GPR108 (UniProt Q9NPR9) | 0.044 | 0.033 | -0.035 | 0.011 | -0.057 | -0.063 | -0.088 | -0.013 | 0.046 | -0.002
5 | GOLPH3L (UniProt Q9H4A5) | -0.045 | 0.033 | 0 | -0.006 | 0.01 | -0.026 | 0.018 | 0.094 | 0.013 | -0.039
6 | HMGB2 (UniProt P26583) | 0.045 | -0.042 | 0.057 | 0.077 | 0.018 | 0.065 | 0.033 | -0.014 | -0.018 | 0
7 | GLUD2 (UniProt P49448) | 0.053 | -0.067 | 0.013 | -0.003 | -0.017 | 0.039 | 0.047 | 0.015 | 0.012 | -0.004
8 | HDAC6 (UniProt Q9UBN7) | 0.078 | -0.016 | -0.06 | -0.034 | 0.042 | 0.031 | 0.024 | -0.01 | 0.034 | -0.027
9 | IARS2 (UniProt Q9NSE4) | 0.016 | -0.007 | -0.021 | 0.026 | 0 | 0.022 | 0.006 | 0.021 | 0.02 | -0.004
10 | GORASP1 (UniProt Q9BQQ3) | 0.011 | -0.02 | -0.019 | 0.034 | 0.048 | 0.034 | -0.006 | -0.071 | 0.177 | -0.11
11 | GMDS (UniProt O60547) | -0.023 | 0.05 | -0.043 | -0.03 | -0.013 | -0.041 | 0.029 | 0.038 | -0.005 | -0.029
12 | GOLPH3 (UniProt Q9H4A6) | -0.008 | 0.008 | -0.071 | 0.044 | -0.013 | -0.065 | -0.039 | 0.012 | -0.023 | -0.02
13 | HAUS5 (UniProt O94927) | -0.014 | 0.01 | -0.071 | -0.011 | -0.015 | -0.11 | 0.006 | 0.079 | 0.004 | -0.02
14 | HADHA (UniProt P40939) | 0.051 | -0.024 | -0.036 | 0.002 | 0.03 | -0.082 | 0.025 | -0.077 | -0.071 | 0.078
15 | GSK3A (UniProt P49840) | 0.026 | 0.425 | 0.021 | 0.562 (active) | 0.048 | -0.009 | -0.008 | -0.024 | 0.099 | -0.006
16 | GOLGA6B (UniProt A6NDN3) | 0.039 | -0.102 | 0.009 | -0.075 | 0.161 | -0.355 | 0.051 | 0.106 | -0.008 | -0.082
17 | H4C1 (UniProt P62805) | 0.051 | -0.027 | -0.063 | -0.033 | 0.048 | 0.137 | 0 | -0.032 | 0.01 | 0.015
18 | KARS1 (UniProt Q15046) | -0.017 | -0.01 | -0.031 | -0.029 | 0.02 | 0.034 | 0.02 | 0.004 | 0.013 | 0.02
19 | GTF2I (UniProt P78347) | 0.001 | 0.002 | -0.042 | -0.011 | 0.035 | -0.006 | -0.008 | 0.034 | 0 | -0.014
20 | INTS3 (UniProt Q68E01) | -0.007 | 0.007 | -0.05 | -0.045 | 0.005 | -0.038 | 0.09 | 0.028 | -0.002 | -0.028
21 | GSTZ1 (UniProt G3V4T6) | 0.026 | 0.009 | -0.024 | -0.016 | 0.083 | 0.016 | 0.014 | 0.029 | -0.012 | -0.007
22 | GTF3C5 isoform 3 (UniProt Q9Y5Q8) | 0.023 | -0.023 | -0.017 | -0.018 | 0.019 | -0.063 | -0.004 | 0.05 | -0.006 | 0.005
23 | HDGFL2 isoform 2 (UniProt Q7Z4V5) | -0.005 | -0.005 | 0.014 | -0.021 | -0.023 | -0.061 | 0.003 | 0.011 | -0.001 | -0.02
24 | IRF2BP1 (UniProt Q8IU81) | 0.018 | 0.016 | -0.082 | -0.019 | 0.032 | -0.099 | -0.124 | 0.057 | -0.03 | 0.045
25 | GNB4 (UniProt Q9HAV0) | -0.083 | 0.055 | 0.048 | 0.127 | -0.097 | 0.042 | 0.048 | -0.172 | 0.028 | 0.007
26 | GIT1 (UniProt Q9Y2X7) | 0.03 | -0.062 | -0.05 | -0.042 | 0.036 | -0.045 | -0.086 | 0.035 | -0.007 | -0.026
27 | INF2 (UniProt Q27J81) | -0.08 | 0.055 | 0.032 | 0.034 | -0.013 | -0.051 | -0.079 | 0.023 | 0.005 | -0.035
28 | HNRNPDL (UniProt O14979) | -0.208 | 0.036 | 0.016 | -0.018 | -0.005 | 0.074 | -0.002 | -0.062 | -0.008 | 0.004
29 | GNE isoform 2 (UniProt Q9Y223) | -0.013 | -0.003 | 0.003 | -0.081 | 0.025 | -0.042 | 0.008 | 0.061 | -0.008 | -0.006
30 | HSD17B12 (UniProt Q53GQ0) | -0.024 | -0.04 | 0.016 | 0.033 | 0.007 | 0.073 | -0.118 | 0.058 | 0.012 | -0.045
